Data reported in PubChem BioAssay (Tox21).
Several values for one entry are separate records, joined by “and”; a condition that tells them apart may be missing. Identical values can stand only once. Inconclusive results are not listed. Entries that show only a call come without a potency. Activity calls are given as the source filed them. The call rests on the fitted dose curve; in most records, active means well fitted cell-killing curve with a large enough effect in the repeat runs; inconclusive means weak or mixed curves, or effect the other way; inactive means flat fitted curve, though single readings scatter.

assay: qHTS assay to identify small molecule agonists of the constitutive androstane receptor (CAR) signaling pathway - cell viability counter screen (AID 1224836); conditions: HepG2-CYP2B6-hCAR viability, CellTiter-Fluor, 23 h, PK11195 added to every well; series mostly up to 92.4 µM; further: nearly all actives have a fitted effect of over 45% in size
Procedure, shortened: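 Using CellTiter-Fluor, viability of HepG2 cells harbouring hCAR and CYP2B6-2.2kb was measured following 23 h incubation with a 15-concentration compound series plus PK11195 (0.75 uM final).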
Potency means the concentration at half of the fitted maximal effect.

Compound	Potency
Cc1cc(NS(=O)(=O)c2ccc(N)cc2)no1	inactive
Nc1cc(-c2ccncc2)c[nH]c1=O	inactive
CC(C)(N=C=O)c1cccc(C(C)(C)N=C=O)c1	inactive
CCCCC/C=C\C/C=C\CCCCCCCC(=O)OC	inactive
Oc1ccc(OCc2ccccc2)cc1	inactive
CCC(=O)O	inactive
CC1CC(OC(=O)c2ccccc2O)CC(C)(C)C1 (stereo not drawn)	inactive
CC1Cc2ccccc2N1NC(=O)c1ccc(Cl)c(S(N)(=O)=O)c1 (stereo not drawn)	inactive
O=[N+]([O-])C(CO)(CO)CO	inactive
Cc1cc(O)cc(C)c1Cl	inactive
Oc1c(Cl)cc(Cl)c(Cl)c1Cl	inactive
Cc1cc(Cc2ccc(N)c(C)c2)ccc1N	inactive
C=C1CC[C@H](O)CC1=C/C=C1\CCC[C@]2(C)[C@@H]([C@H](C)/C=C/[C@H](C)C(C)C)CC[C@@H]12	inactive
CC(C)n1c(/C=C/[C@@H](O)C[C@@H](O)CC(=O)O)c(-c2ccc(F)cc2)c2ccccc21	inactive
CCCCCCCCCC(=O)O	inactive
CN(C)c1ccc(C(=N)c2ccc(N(C)C)cc2)cc1	24 µM (active) and 23.4 µM (active)
CC(=O)CCc1ccccc1	inactive

Compound	Potency
O=Nc1ccc(O)cc1	inactive
CC1=C(CC(=O)O)c2cc(F)ccc2/C1=C\c1ccc(S(C)=O)cc1 (stereo not drawn)	inactive
COC(=O)c1ccccc1O	inactive
CCOC(=O)/C=C\C(=O)OCC	inactive
C/C=C(C)/C=C/C=C(C)C	inactive
Oc1ccc2ccccc2c1	inactive
Clc1cc(Cl)c(Cl)cc1Cl	inactive
CC1(C)O[C@@H]2C[C@H]3[C@@H]4C[C@H](F)C5=CC(=O)CC[C@]5(C)[C@H]4[C@@H](O)C[C@]3(C)[C@]2(C(=O)CO)O1	inactive
O=C(c1ccc(O)cc1)c1ccc(O)cc1O	inactive
COC(=O)Nc1nc2ccc(Sc3ccccc3)cc2[nH]1	inactive
CC1(C)CC(N=C=O)CC(C)(CN=C=O)C1 (stereo not drawn)	inactive
NCCc1ccc(O)c(O)c1	inactive
CC(C)(C)C1CCC(O)CC1 (stereo not drawn)	inactive
CCCCC(CC)COC(C)=O (stereo not drawn)	inactive
CC1COc2ccccc2N1C(=O)C(Cl)Cl (stereo not drawn)	27.3 µM (active)
S=c1nc[nH]c2nc[nH]c12	inactive
